IDE exosite FP – displaces the probe from the exo-site of human IDE; z-score at 20 µM; actives 6.3% (n = 17,000); AID 1259349; purified IDE, FL-6b probe fluorescence polarization; stronger effect = lower value; P14735;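 active = z-score of -3 or lower, meaning strong loss of probe binding signal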;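 also: His-tagged human IDE residues 42-1019 made in E. coli with 30 nM FL-6b probe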
* marks the source's active call; other numbers are inactive results; ! = not confirmed by another sample. The full list was thinned out, with hits kept by preference.

SMILES	IDE exosite FP
O=C(Nc1ccccc1F)N1CC(=O)N2[C@H](CO)[C@H](c3ccc(C#CC4CCCC4)cc3)[C@@H]2C1	2.3
CCC(=O)N(C)C[C@H]1[C@@H](c2ccc(-c3cccnc3)cc2)[C@@H](CO)N1C(C)=O	-0.32
Cc1ccccc1-c1ccc([C@H]2[C@H](CO)N3CCCCN(CC4CC4)C[C@@H]23)cc1	-2
O=C(NC[C@H]1[C@H](c2ccccc2)[C@H](CO)N1Cc1cccnc1)c1ccccn1	1.2
Cc1ccccc1-c1ccc([C@@H]2[C@@H](CO)N3CCCCN(C(=O)NC4CCCC4)C[C@H]23)cc1	-15*
COCC#Cc1ccc([C@@H]2[C@@H](CO)N3CCCCN(C(=O)COC)C[C@H]23)cc1	1
C/C=C/c1ccccc1[C@H]1[C@@H](C#N)N(C(=O)c2cccnc2)[C@@H]1CO	0.98
CN(C)CC#Cc1ccc([C@@H]2[C@@H](CO)N3C(=O)CN(C(=O)Cc4ccccc4)C[C@H]23)cc1	1.7
Cc1ccc(-c2ccc([C@@H]3[C@@H](CO)N4C(=O)CN(C(=O)c5ccncc5)C[C@@H]34)cc2)cc1	2
O=C(CN1CCOCC1)N1CCCCN2[C@H](CO)[C@@H](c3ccc(-c4ccccc4)cc3)[C@@H]2C1	2.5
C[C@@H]1CCCCO[C@@H](CN(C)S(=O)(=O)c2cn(C)cn2)[C@@H](C)CN([C@H](C)CO)C(=O)c2cc(NC(=O)Nc3cccc4ccccc34)ccc2O1	-1.1
N#C[C@@H]1[C@@H](c2ccccc2-c2ccccc2F)[C@@H](CO)N1C(=O)C1CCOCC1	0.94
O=C(Cc1ccccn1)N1CC(=O)N2[C@@H](CO)[C@H](c3ccc(-c4ccc(F)cc4)cc3)[C@@H]2C1	1.4
CC(=O)N(C[C@H]1N[C@H](CO)[C@@H]1c1ccc(-c2cccnc2)cc1)C1CCCC1	1.9
CN(C)CC#Cc1ccc([C@@H]2[C@H](CO)N3CCCCN(C(=O)C4CCC4)C[C@@H]23)cc1	2.6
COc1ccc2c3c([nH]c2c1)[C@H](CO)N(CC1CC1)CC31CCN(S(=O)(=O)c2cccc(F)c2)CC1	-0.52
CS(=O)(=O)N1CC(=O)N2[C@H](CO)[C@@H](c3ccc(C#CCc4ccccc4)cc3)[C@H]2C1	0.43
CC[C@H]1C/C=C\C[C@H](c2ccccc2)NC(=O)CCC(=O)N1	0.99
COc1ccc(NC(=O)N2CCCCN3[C@H](C2)[C@@H](c2ccc(-c4ccccc4F)cc2)[C@@H]3CO)cc1	0.93
O=C(C1CCCCC1)N1CC(=O)N2[C@H](CO)[C@H](c3ccc(C#CCc4ccccc4)cc3)[C@@H]2C1	-0.56
COc1cccc(-c2ccc([C@H]3[C@@H](C#N)N(C(=O)Cc4ccccc4)[C@@H]3CO)cc2)c1	-3.8*
C/C=C/c1ccc(C2[C@@H]3CN(C(=O)NC4CCCCC4)C[C@H]2N3)cc1 (stereo not given in full)	-0.36
Cc1ccccc1-c1ccc([C@H]2[C@H](CO)N3C(=O)CN(C(=O)Cc4ccccn4)C[C@@H]23)cc1	-14*
O=C(c1cccc(F)c1)N1CC(=O)N2[C@@H](CO)[C@H](c3ccc(-c4cccnc4)cc3)[C@@H]2C1	1.5
CCS(=O)(=O)Nc1ccc2c(c1)C(=O)N(C)[C@@H]1CC[C@@H](CC(=O)NCCCN3CCOCC3)O[C@H]1CO2	-0.59
SMILES	IDE exosite FP
CS(=O)(=O)N1CCCCN2[C@H](CO)[C@H](c3ccc(C#Cc4ccccn4)cc3)[C@@H]2C1	1.3
COc1ccccc1-c1ccccc1[C@@H]1[C@H](C#N)N(C(=O)C2CCC2)[C@H]1CO	3.3
O=C(Nc1ccccc1F)N1CC(=O)N2[C@H](CO)[C@H](c3ccc(C#Cc4ccc(F)cc4)cc3)[C@@H]2C1	0.19
CS(=O)(=O)N1CCCCN2[C@@H](CO)[C@H](c3ccc(Br)cc3)[C@@H]2C1	2.8
C[C@@H](O)C#Cc1ccc([C@H]2[C@H](CO)N3CCCCN(S(=O)(=O)c4ccccc4)C[C@@H]23)cc1	2.5
COc1ccc(-c2ccc([C@H]3[C@@H](CO)N4C(=O)CN(C(=O)C5CCCC5)C[C@H]34)cc2)cc1	-7.7*
COCCNC(=O)c1cc2c(c(-c3cccc(C4=CCCCC4)c3)n1)[C@@H](CCO)N([S@](=O)C(C)(C)C)C2	2.6
O=C(CN1CCOCC1)N1CC(=O)N2[C@H](CO)[C@@H](c3ccc(/C=C/c4ccccc4)cc3)[C@@H]2C1	-4.4*
COc1cccc(-c2ccc([C@H]3[C@H]4CN(CC5CC5)CCCCN4[C@H]3CO)cc2)c1	-4.1*
C/C=C/c1ccc([C@H]2[C@@H](CO)N3CCCCN(C)C[C@H]23)cc1	0.65
O=C1CN(S(=O)(=O)Cc2ccccc2)C[C@H]2[C@H](c3ccc(C#Cc4ccccc4)cc3)[C@H](CO)N12	-1.5
Cc1cccc(-c2ccc(C3[C@@H]4CN(C(=O)c5ccncc5)C[C@H]3N4)cc2)c1 (stereo not given in full)	-2.9
COc1ccc(-c2ccc(C3[C@@H]4CN(C(=O)c5ccc(F)cc5)C[C@H]3N4)cc2)cc1 (stereo not given in full)	1.2
CCC(=O)N1CC(=O)N2[C@H](CO)[C@@H](c3ccc(C#CC(C)C)cc3)[C@@H]2C1	0.36
CCCNC(=O)N1CC(=O)N2[C@H](CO)[C@H](c3ccc(-c4ccc(C)cc4)cc3)[C@@H]2C1	-1.4
COc1cccc(-c2ccc([C@H]3[C@H]4CN(C(=O)c5ccncc5)CC(=O)N4[C@H]3CO)cc2)c1	1.6
C[C@@H](O)C#Cc1ccc([C@@H]2[C@@H](CO)N3CCCCN(C(=O)Nc4ccccc4)C[C@@H]23)cc1	-0.14
COc1ccccc1-c1ccc(C2[C@@H]3CN(C(=O)c4cccnc4)C[C@H]2N3)cc1 (stereo not given in full)	-14*!
OC[C@H]1[C@@H](c2ccc(C#Cc3ccccc3)cc2)[C@H]2CN(Cc3cncnc3)CCCCN21	-0.52
Cc1ccc(S(=O)(=O)Nc2ccc3c(c2)C(=O)N([C@H](C)CO)C[C@H](C)[C@H](CN(C)S(=O)(=O)c2cccs2)OCCCC[C@H](C)O3)cc1	2.1
C[C@H](CO)N1C[C@H](C)[C@@H](CN(C)C(=O)c2ccccc2)Oc2ncc(C#Cc3ccccc3)cc2C1=O	-2.2
O=C(Cc1cccnc1)N1CC(=O)N2[C@H](CO)[C@H](c3ccc(C#CC4CCCCC4)cc3)[C@H]2C1	-1.5
COc1ccccc1C#Cc1ccc([C@H]2[C@H](C#N)N(C(=O)C3CCCCC3)[C@H]2CO)cc1	-6.3*
CC(C)CC#Cc1ccc([C@H]2[C@@H](CO)N3C(=O)CN(C(=O)c4ccc5c(c4)OCO5)C[C@H]23)cc1	0.84
CC(C)NC(=O)N1CCCCN2[C@@H](CO)[C@H](c3ccc(C#C[C@@H](C)O)cc3)[C@@H]2C1	1.4
COc1ccccc1-c1ccc([C@H]2[C@@H](CO)N(C(=O)C3CC3)[C@H]2C#N)cc1	-1.7
CN(C)CC#Cc1ccc([C@@H]2[C@H](CO)N3C(=O)CN(C(=O)c4cccc(F)c4)C[C@@H]23)cc1	1.2
C[C@@H]1CN([C@@H](C)CO)C(=O)c2cc(NC(=O)Nc3ccccc3)ccc2O[C@@H](C)CCCCO[C@@H]1CN(C)C(=O)Nc1ccccc1	0.66
CC(C)CC#Cc1ccc([C@@H]2[C@@H](CO)N3C(=O)CN(C(=O)NC(C)C)C[C@@H]23)cc1	4.9
CCC(=O)N1CC(=O)N2[C@@H](CO)[C@@H](c3ccc(C#Cc4cccc(OC)c4)cc3)[C@@H]2C1	-11*
